Our source for the inhibition values is PubChem BioAssay.

For test [1], the system named is transactivating tegument protein VP16 (Human herpesvirus 1). In words: compounds suppressing VP16-driven luciferase signal – cell-based, luminescence, single concentration, counter-screen for SRC2 inhibitor project (AID 652007). The note with it: cell-based VP16 transactivation luciferase reporter, at 8.9 µM, hits give high values. (The purpose of a counterscreen is to sort out artefacts and off-target activity.)

Test [2] concerns the target Nuclear receptor coactivator 2 (Homo sapiens) (UniProt Q15596). In words: inhibition of GAL4-SRC2 driven luciferase expression – cell-based, luminescence, HEK293, triplicate, confirmation (AID 652008;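 active means mean inhibition above 46.5%, the solvent-only control mean plus 3 SD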;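 further: 0% = DMSO-treated cells and 100% = Gossypol at 36 µM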). The note with it: HEK293 GAL4-SRC2 luciferase reporter, at 8.9 µM, hits give high values.

Activity calls are given as the source filed them. Unless noted, no stated cut-off is given here; in the data, active means inhibition above about 36%; inactive means the rest.

A word on the inhibition: it is the drop in the measured response relative to a control, in per cent.

Chain of Nuclear receptor coactivator 2 (Homo sapiens) (Q15596 whole entry, looked up, the tested form may be a part): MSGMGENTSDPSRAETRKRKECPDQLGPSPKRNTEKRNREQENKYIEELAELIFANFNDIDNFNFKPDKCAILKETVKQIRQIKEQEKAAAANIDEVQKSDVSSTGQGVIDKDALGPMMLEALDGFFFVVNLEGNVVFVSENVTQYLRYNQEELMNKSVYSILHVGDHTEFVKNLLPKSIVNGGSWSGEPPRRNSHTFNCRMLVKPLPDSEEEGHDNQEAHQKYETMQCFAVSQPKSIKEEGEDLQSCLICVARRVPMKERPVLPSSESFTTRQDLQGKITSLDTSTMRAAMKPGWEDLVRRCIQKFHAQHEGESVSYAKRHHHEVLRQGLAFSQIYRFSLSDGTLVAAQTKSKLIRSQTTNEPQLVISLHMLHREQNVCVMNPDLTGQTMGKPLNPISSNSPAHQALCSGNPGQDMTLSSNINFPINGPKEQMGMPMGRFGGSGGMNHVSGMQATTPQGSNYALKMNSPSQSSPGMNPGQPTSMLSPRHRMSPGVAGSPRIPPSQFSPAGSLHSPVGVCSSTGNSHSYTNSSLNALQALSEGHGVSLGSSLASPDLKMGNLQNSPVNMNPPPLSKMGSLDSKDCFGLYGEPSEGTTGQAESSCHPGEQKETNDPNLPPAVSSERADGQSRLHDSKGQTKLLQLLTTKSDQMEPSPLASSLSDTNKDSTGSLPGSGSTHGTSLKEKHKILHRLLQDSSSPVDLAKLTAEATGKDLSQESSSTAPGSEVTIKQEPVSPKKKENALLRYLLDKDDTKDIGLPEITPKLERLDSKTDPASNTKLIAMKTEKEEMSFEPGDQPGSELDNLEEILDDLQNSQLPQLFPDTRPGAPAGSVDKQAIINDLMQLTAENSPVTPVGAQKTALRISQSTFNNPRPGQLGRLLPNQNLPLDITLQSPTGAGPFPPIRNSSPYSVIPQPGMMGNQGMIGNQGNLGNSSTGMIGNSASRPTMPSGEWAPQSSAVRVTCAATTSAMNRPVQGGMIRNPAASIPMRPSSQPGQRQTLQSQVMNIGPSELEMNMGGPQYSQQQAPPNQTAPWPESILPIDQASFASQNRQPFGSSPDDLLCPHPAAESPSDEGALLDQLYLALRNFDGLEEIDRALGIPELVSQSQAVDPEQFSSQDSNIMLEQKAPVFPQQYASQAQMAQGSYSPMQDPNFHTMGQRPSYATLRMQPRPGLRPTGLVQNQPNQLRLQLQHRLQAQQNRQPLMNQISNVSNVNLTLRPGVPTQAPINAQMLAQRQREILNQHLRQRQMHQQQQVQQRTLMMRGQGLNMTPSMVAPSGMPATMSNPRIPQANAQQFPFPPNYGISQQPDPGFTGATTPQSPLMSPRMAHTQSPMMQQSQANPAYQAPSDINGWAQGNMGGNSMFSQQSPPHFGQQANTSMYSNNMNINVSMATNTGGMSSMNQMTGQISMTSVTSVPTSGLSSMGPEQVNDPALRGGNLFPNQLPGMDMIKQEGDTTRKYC

Take `O=[N+]([O-])c1ccc(Sc2nccn2Cc2ccccc2)c([N+](=O)[O-])c1`: the inhibition is 4.42% (inactive) in test [1] and 32.1% (inactive) in test [2].

As for `COC(=O)[C@H]1[C@@H](O)[C@@]2(O)c3c(OC)cc(OC)cc3O[C@@]2(c2ccc(OC)cc2)[C@@H]1c1ccc(F)cc1`, the results for the inhibition in test [1] and in test [2] were 32.4% (inactive) and 51.4% (active), respectively.

As to `CCOC(=O)Cc1ccc(NC(=O)c2ccc(C(C)(C)C)cc2)cc1`, the inhibition in test [1] was -47.1% (inactive); in test [2], 63.9% (active).

As for `Cc1cccc(C(=O)N2CCC(Cc3ccccc3)CC2)c1[N+](=O)[O-]`, the inhibition in test [1] is 14.4% (inactive); in test [2], 38.3% (inactive).

On to `Cc1ccc2nc(-c3ccc4c(c3)OCCO4)cn2c1`, for which the inhibition was 58.9% (active) in test [1] and 88.3% (active) in test [2].

As to `O=c1[nH][nH]c(-c2ccccc2O)c1C(C[N+](=O)[O-])c1ccc(Br)cc1` (configuration not stated), the values for the inhibition in test [1] and in test [2] were 24.3% (inactive) and -0.61% (inactive), respectively.

As to `CCC/C(C#Cc1ccsc1)=C1/c2ccccc2C(=O)N1c1ccccc1`, the inhibition in test [1] was -8.53% (inactive); in test [2], -18.8% (inactive).

In the case of `O=C1CSc2ccc(C(=O)Nc3cccc(S(=O)(=O)Nc4ccc(Br)cc4)c3)cc2N1`, the figures for the inhibition in test [1] and in test [2] were 11.2% (inactive) and 25.2% (inactive), respectively.

As for `COc1cc(NC(=O)C2CC(c3c(F)cccc3Cl)=NO2)cc(OC)c1OC` (configuration not stated), the results for the inhibition in test [1] and in test [2] were -4.58% (inactive) and 4.43% (inactive), respectively.

Regarding `Nn1c(SCC(=O)Nc2cccc3ccccc23)nnc1-c1cc(-c2ccc(Cl)cc2)n[nH]1`, the inhibition in test [1] was 51% (active); in test [2], 15.4% (inactive).

Turning to `CC(C)c1nc(N2CCOCC2)c(C#N)c2c1CCC2`, the inhibition in test [1] is -15.7% (inactive); in test [2], 4.3% (inactive).

As for `CCCN1C2CCCC1CC(NC(=O)c1cccc(Cl)c1)C2` (configuration not stated), the inhibition in test [1] was 4.37% (inactive); in test [2], 40.8% (inactive).

Consider `CN1/C(=C/C=C/c2n(C)c3cc([N+](=O)[O-])c([N+](=O)[O-])cc3[n+]2C)C(C)(C)c2ccccc21`, for which the inhibition in test [1] is 3.99% (inactive); in test [2], -3.59% (inactive).

As to `CC1CCCCC12NC(=O)N(CC(=O)Nc1ccc(OC(F)F)cc1)C2=O` (configuration not stated), the inhibition in test [1] was -18.4% (inactive); in test [2] it was -11.2% (inactive).

For `O=C(COC(=O)c1cc(S(=O)(=O)N2CCOCC2)ccc1F)NCc1ccc2c(c1)OCO2`, the inhibition in test [1] was -10.1% (inactive); in test [2], -5.62% (inactive).

As for `N#Cc1c([N+](=O)[O-])cc([N+](=O)[O-])cc1S(=O)(=O)Cc1ccccc1`, the inhibition is 96.4% (active) in test [1] and 98.5% (active) in test [2].

In the case of `CCc1ccc(/C=C2\SC(=S)N(CCC(=O)Nc3cc(C)on3)C2=O)cc1`, the results for the inhibition in test [1] and in test [2] were -41% (inactive) and 16.6% (inactive), respectively.

Take `COC(=O)c1c(NC(=O)CCCC(=O)O)sc2c1CCCCC2`: the inhibition in test [1] was 29.6% (inactive); in test [2], 53.8% (active).

For the molecule `Cc1ccc(/C=C2\SC(=S)N(CCCC(=O)Nc3ccccc3C(=O)O)C2=O)cc1`, the inhibition was 40% (active) in test [1] and 59.4% (active) in test [2].

Regarding `Cc1nc([N+](=O)[O-])c(Br)n1Cc1ccc(Cl)c(Cl)c1`, the values for the inhibition in test [1] and in test [2] were 10.6% (inactive) and 43.9% (inactive), respectively.

Take `COc1ccc(C(=O)O/N=C(\N)c2ccccn2)cc1`: the inhibition in test [1] was -70.2% (inactive); in test [2], 30% (inactive).

Consider `O=C(CCCc1cccs1)N1CCN(S(=O)(=O)c2ccccc2Br)CC1`, for which the inhibition in test [1] was -1.31% (inactive); in test [2], -4.17% (inactive).

On to `Cn1nnnc1Sc1ncnc2scc(-c3ccc(C(F)(F)F)cc3)c12`, for which the inhibition in test [1] is 35.2% (inactive); in test [2] it was 44.4% (inactive).

As to `CCc1ccc(CNC(=O)c2cc3c(C)nc4ccccc4c3o2)cc1`, the figures for the inhibition in test [1] and in test [2] were 20.6% (inactive) and 10.3% (inactive), respectively.

On to `COc1ccc(NC(=O)COc2coc(CN3CCN(c4ccccc4)CC3)cc2=O)cc1`, for which the inhibition in test [1] is -6.47% (inactive); in test [2], -1.96% (inactive).

On to `CC(=O)Nc1c([N+](=O)[O-])cc(C)c(Cl)c1[N+](=O)[O-]`, for which the inhibition in test [1] was -10.7% (inactive); in test [2], 3.8% (inactive).

Regarding `CCCNC(=O)c1ccc(N2CCC3(CC2)CC(c2cccc(Br)c2)=NO3)c([N+](=O)[O-])c1`, the inhibition in test [1] was 8% (inactive); in test [2], 7.7% (inactive).

On to `COc1ccc(OC)c(-n2nnnc2SCC(=O)Nc2cc(C)ccc2OC)c1`, for which the inhibition in test [1] was -22.1% (inactive); in test [2], 2.63% (inactive).

In the case of `COc1ccc(C(NC(=O)C2CCN(CCCOc3ccccc3)CC2)c2cccs2)cc1` (configuration not stated), the figures for the inhibition in test [1] and in test [2] were -8.07% (inactive) and 3.49% (inactive), respectively.

Regarding `CCOC(=O)Cn1c(=O)c2c(nc(N3CCCCC3)n2Cc2ccccc2)n(C)c1=O`, the inhibition in test [1] was -5.76% (inactive); in test [2] it was 4.93% (inactive).

`CC(c1nccs1)N(C)C(=O)CCc1nnc(-c2ccc(-c3ccccc3)cc2)o1` (configuration not stated): the inhibition in test [1] was -11% (inactive); in test [2], 30.6% (inactive).
